From PubChem BioAssay come the findings set out here.

Calls of active or inactive are those of the source.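 How the source made its calls, unless noted: active means inhibition above the screen-wide mean plus 3 SD, about 51%; inactive means the rest.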

A short description of experiment [1]: reduced mouse 2C T cell binding to pMHC/ICAM-1 vesicles – MLPCN validation set, flow cytometry, LFA-1/ICAM-1 modulator project, pilot screen (AID 2523;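 active means response below a set limit, under 55% cells CD8-positive and vesicle-bound, and CD8 cells' 90th-percentile brightness under 279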;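 on vesicle binding response: mean PE anti-B7-1 fluorescence of CD8+ cells relative to row control; 100% = QL9-loaded vesicles with DMSO vehicle in the same plate row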). As to conditions: 2C mouse CD8+ T cells, at 7 µM, stronger effect = lower value; double positive events: measured here: CD8+/vesicle+ event percentage. On the technique in general: Flow cytometry measures light scatter and fluorescence of single cells or particles in a stream.

The target in experiment [2] is Integrin beta-1 (Homo sapiens) + Integrin alpha-4 (Homo sapiens) (UniProt P13612+P05556). In words: alpha4beta1 integrin LIBS antibody binding reduction – U937 cells, HUTS-21 mAb, flow cytometry, validation set, VLA-4 allosteric modulator project, pilot screen (AID 2674;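 active means inhibition above 50%, about 3 SD of the validation set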;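 further: antibody binding induced by the VLA-4 ligand LDV present at three times its Kd; 0% = LDV ligand with antibody and no compound and 100% = antibody without LDV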). Conditions: HUTS-21 LIBS mAb binding, at 6.7 µM, stronger effect = higher value, binding induced by LDV ligand.

A short description of experiment [3]: calorie-restriction mimetic ROS inhibitors, yeast – validation compound set, pilot screen (AID 2706;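 active means superoxide response below 65% of plate, a cut near 3 SD across the whole screen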;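 further: yeast exposed to compound for one week at 30 degrees C before staining; 100% = mean of all compound wells on the same plate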). As to conditions: S. cerevisiae aging, superoxide DHE fluorescence; at 10 µM, stronger effect = lower value.
Experiment [4] deals with Beta-adrenergic receptor kinase 1 (Homo sapiens) (UniProt P25098). As to the kind of experiment: GRK2 binders displacing RNA aptamer, biochemical, validation, human GRK2, bead flow cytometry (AID 488806;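 active means aptamer binding inhibition above 30%, about 3 SD of noise from non-fluorescent compounds; inactive means inhibition at or below 30%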). As to conditions: bead-bound GRK2, FAM-aptamer displacement, at 10 µM, stronger effect = higher value.
For experiment [5], the target named is AP-2 complex subunit beta (Homo sapiens) (UniProt P63010). In words: beta-arrestin/AP2 interaction blockers – biochemical, validation set, GST-AP2 beads, flow cytometry, pilot screen (AID 504541;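 active means inhibition above 54%, about 3 SD of non-fluorescent compounds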;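 further: AP2 carries R879A mutation and is captured from E. coli lysate; bead-bound FITC arrestin peptide fluorescence measuring arrestin peptide binding to AP2; 0% = DMSO wells and 100% = excess unlabeled arrestin peptide control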). As to conditions: FITC arrestin peptide, at 10 µM, stronger effect = higher value, AP2 beta2 appendage fragment, R879A mutant.
Experiment [6] is described as follows: cytosolic pH regulators acting via V-ATPase – S. cerevisiae, pHLuorin, HTS validation (AID 504600; in the data active means response above about 15%;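 further: plate controls were DMSO for no effect and reference compound for full effect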). Conditions: V-ATPase proton transport, at 10 µM, stronger effect = higher value.
In experiment [7] the test system is anti-desmoglein-3 scFv antibody binding to human DSG3. In words: blockers of pathogenic pemphigus antibody–desmoglein-3 binding – biochemical, validation compound set, bead-based, flow cytometry, pilot screen (AID 588368;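 active means binding below the plate cutoff, the plate median minus 3 SD, with a reading above zero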;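 further: signal is the median channel fluorescence of bead-bound GFP antibody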). Conditions: Protein G beads, DSG3-Fc, scFv-GFP binding, at 10 µM, stronger effect = lower value.
Experiment [8] can be described thus: Nile Red efflux blockade in pump-expressing yeast – validation compound set, multiplex, phenotypic, pilot screen (AID 588506;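 active means efflux inhibition above 0.42, the validation set average plus 4 SD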;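 further: Nile Red retained in cells so higher fluorescence means more efflux inhibition; 0 = negative control wells and 1 = enniatin B 25 µM full block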). Conditions: S. cerevisiae pump-expressing triplex, Nile Red efflux flow cytometry; at 10 µM; stronger effect = higher value; the pumps come from Candida albicans.
Experiment [9] addresses ATP-binding cassette sub-family B member 6 (Homo sapiens) (UniProt Q9NP58). As to the kind of experiment: blockers of ABCB6-driven porphyrin uptake – K562-ABCB6 cells, flow cytometry, validation set, pilot screen (AID 588550).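 Further: 0% = DMSO wells and 100% = benzethonium chloride 70 µM positive control.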 Conditions: K562-ABCB6 porphyrin accumulation, 1 h, at 10 µM, stronger effect = higher value.
A short description of experiment [10]: AML differentiation inducers, ER-HoxA9 marrow cells – cell-based, GFP/MAC1 double positive, flow cytometry, validation set, primary screen (AID 588685;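 active means differentiation response of at least 50%, scaled between solvent and reference control, from cells with both markers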;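 further: compound exposure lasts four days before antibody staining and flow analysis; 0% = DMSO wells and 100% = 5 µM fulvestrant positive control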). Conditions: stronger effect = higher value, normalized: vehicle 0, fulvestrant 100.

Chain of ATP-binding cassette sub-family B member 6 (Homo sapiens) (Q9NP58 whole entry, looked up): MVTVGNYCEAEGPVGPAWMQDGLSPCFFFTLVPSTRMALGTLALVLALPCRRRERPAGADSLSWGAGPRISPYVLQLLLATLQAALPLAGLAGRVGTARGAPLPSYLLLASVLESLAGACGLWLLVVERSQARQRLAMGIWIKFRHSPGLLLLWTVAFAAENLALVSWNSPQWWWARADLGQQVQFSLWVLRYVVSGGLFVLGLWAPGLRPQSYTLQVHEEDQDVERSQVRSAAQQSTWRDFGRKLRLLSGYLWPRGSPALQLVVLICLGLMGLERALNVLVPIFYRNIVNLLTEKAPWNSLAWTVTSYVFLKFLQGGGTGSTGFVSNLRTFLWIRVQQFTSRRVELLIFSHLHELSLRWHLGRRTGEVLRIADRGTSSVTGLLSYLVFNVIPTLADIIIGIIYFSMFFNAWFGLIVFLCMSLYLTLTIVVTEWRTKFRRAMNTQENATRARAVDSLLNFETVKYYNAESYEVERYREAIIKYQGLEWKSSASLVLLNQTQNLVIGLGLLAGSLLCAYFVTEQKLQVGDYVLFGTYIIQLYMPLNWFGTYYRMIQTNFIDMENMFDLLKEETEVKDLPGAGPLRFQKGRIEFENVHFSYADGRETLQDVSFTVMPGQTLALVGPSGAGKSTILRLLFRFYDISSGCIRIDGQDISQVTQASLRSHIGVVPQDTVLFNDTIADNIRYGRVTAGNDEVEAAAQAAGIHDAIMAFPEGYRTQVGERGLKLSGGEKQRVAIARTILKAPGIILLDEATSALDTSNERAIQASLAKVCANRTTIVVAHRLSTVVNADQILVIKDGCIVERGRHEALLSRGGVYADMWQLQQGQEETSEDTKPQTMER
Chain of Integrin beta-1 (Homo sapiens) + Integrin alpha-4 (Homo sapiens) (P05556 whole entry, looked up): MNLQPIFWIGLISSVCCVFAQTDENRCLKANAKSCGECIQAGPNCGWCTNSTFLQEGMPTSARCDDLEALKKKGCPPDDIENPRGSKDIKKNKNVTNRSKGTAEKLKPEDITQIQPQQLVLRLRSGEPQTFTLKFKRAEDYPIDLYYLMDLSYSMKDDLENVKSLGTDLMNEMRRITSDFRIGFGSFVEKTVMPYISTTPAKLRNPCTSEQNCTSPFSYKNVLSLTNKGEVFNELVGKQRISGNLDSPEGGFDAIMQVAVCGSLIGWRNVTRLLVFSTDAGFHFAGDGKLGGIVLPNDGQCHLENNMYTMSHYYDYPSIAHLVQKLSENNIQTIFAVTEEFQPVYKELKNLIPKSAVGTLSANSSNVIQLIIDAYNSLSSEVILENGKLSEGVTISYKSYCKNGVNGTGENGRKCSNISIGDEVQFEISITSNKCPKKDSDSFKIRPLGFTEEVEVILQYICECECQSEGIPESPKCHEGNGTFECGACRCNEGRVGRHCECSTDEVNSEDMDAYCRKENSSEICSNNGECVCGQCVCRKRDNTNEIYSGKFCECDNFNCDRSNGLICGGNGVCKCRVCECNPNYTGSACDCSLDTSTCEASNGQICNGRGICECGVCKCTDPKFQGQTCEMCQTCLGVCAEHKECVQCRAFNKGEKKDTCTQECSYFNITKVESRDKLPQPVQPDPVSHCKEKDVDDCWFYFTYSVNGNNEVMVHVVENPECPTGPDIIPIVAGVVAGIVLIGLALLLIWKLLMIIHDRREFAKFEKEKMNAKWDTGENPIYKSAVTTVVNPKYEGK
Chain of Integrin beta-1 (Homo sapiens) + Integrin alpha-4 (Homo sapiens) (P13612 whole entry, looked up): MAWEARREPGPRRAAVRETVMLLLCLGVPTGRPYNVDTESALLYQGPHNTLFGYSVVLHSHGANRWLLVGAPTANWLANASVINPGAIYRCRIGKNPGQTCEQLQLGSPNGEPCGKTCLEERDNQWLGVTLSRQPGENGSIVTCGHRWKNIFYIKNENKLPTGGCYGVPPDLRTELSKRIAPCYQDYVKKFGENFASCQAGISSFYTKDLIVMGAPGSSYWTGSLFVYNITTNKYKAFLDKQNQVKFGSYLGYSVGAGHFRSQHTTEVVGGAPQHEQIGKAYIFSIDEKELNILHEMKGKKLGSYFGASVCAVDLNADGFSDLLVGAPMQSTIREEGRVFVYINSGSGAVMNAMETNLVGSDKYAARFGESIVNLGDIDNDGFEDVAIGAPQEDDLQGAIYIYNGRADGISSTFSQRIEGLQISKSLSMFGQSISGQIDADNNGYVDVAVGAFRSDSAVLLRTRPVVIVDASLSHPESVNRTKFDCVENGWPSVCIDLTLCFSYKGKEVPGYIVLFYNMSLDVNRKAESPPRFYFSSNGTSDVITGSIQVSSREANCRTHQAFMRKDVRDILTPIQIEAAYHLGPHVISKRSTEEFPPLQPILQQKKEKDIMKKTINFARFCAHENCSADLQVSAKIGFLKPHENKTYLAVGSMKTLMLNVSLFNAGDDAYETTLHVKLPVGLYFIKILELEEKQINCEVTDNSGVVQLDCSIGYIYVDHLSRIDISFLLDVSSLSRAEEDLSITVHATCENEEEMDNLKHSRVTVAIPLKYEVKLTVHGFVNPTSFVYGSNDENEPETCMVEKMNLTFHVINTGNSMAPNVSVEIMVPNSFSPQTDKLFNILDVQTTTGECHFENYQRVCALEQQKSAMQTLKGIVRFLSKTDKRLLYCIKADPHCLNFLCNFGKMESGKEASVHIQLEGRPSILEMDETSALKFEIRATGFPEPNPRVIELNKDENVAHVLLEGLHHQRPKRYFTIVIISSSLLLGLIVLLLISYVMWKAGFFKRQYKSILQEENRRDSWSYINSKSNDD
Chain of Beta-adrenergic receptor kinase 1 (Homo sapiens) (P25098 whole entry, looked up): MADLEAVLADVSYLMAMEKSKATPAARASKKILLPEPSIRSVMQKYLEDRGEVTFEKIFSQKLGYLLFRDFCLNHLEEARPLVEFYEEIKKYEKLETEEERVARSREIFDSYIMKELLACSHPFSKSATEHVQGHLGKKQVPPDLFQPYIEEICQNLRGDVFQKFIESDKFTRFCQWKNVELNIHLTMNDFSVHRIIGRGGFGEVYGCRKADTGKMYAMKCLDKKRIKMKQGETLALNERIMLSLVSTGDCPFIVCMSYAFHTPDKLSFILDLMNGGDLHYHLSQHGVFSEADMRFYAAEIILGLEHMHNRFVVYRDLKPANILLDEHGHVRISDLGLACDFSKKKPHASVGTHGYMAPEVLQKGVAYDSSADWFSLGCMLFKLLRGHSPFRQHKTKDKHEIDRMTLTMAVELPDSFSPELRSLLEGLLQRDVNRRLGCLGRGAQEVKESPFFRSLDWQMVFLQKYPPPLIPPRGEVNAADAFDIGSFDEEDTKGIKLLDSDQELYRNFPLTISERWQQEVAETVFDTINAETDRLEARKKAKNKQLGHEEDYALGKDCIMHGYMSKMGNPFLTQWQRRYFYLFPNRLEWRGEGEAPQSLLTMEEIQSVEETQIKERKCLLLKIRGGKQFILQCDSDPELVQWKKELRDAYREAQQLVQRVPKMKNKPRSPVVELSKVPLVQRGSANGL
Chain of AP-2 complex subunit beta (Homo sapiens) (P63010 whole entry, looked up, the tested form may be a part, one chain of several): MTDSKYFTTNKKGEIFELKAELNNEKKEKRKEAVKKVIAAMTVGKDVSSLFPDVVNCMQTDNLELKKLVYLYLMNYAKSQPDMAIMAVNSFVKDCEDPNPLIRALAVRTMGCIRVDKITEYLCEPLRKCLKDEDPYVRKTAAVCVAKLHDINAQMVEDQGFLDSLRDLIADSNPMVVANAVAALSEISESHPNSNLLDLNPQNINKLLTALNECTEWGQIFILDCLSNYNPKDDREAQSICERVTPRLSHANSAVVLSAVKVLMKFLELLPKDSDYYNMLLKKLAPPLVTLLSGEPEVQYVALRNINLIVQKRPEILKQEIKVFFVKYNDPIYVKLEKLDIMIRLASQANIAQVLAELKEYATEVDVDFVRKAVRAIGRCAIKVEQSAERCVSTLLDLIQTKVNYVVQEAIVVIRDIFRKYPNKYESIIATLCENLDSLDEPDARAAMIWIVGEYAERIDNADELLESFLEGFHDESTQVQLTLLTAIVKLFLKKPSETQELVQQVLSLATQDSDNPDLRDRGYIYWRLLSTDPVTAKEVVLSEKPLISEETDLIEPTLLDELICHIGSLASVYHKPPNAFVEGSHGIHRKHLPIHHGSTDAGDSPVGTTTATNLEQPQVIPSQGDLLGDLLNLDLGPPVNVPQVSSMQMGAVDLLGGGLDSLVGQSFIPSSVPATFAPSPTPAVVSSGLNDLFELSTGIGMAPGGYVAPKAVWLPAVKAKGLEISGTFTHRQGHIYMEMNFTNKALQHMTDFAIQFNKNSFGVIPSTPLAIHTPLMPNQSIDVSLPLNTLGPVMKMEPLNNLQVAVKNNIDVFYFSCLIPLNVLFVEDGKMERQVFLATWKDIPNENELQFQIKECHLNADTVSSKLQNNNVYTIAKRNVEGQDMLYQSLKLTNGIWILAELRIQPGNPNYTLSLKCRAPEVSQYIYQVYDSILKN

Turning to `Cn1c(=O)[nH]c(=O)c2c1nc(Br)n2CCCO`, the double positive events in [1] worked out at 64.5%. The vesicle binding response in experiment [1] is 261% (inactive). Also, the values for the inhibition in [2], in experiment [5] and in experiment [9] were 6.29% (inactive), 7.12% (inactive) and 8% (inactive), respectively. The superoxide response (% of plate) in [3] is 90.2% (inactive). Also, the aptamer binding inhibition in experiment [4] was 0% (inactive). For the same compound, the response in [6] is 0.07% (inactive). The binding (% of control) in [7] is 109% (inactive). For the same compound, the efflux inhibition (fraction of control) in experiment [8] is -0.01 (inactive). The differentiation response in experiment [10] is -24.4% (inactive).

In experiment [1], `Cc1nc(N[C@@H](Cc2c[nH]c3ccccc23)C(=O)O)c2oc3ccccc3c2n1` registered a double positive events of 62.1%. The vesicle binding response in experiment [1] was 218% (inactive). The results for the inhibition in experiment [2], in experiment [5] and in experiment [9] were -0.24% (inactive), -8.46% (inactive) and 9% (inactive), respectively. The superoxide response (% of plate) in [3] is 104% (inactive). Besides, in experiment [4], the aptamer binding inhibition was 0% (inactive). The response in experiment [6] is -0.92% (inactive). The binding (% of control) in experiment [7] is 102% (inactive). Besides, the efflux inhibition (fraction of control) in experiment [8] was -0.24 (inactive). Besides, the differentiation response in experiment [10] was -9.89% (inactive).

In [1], `O=C(NCC1CCCCN1)c1cc(OCC(F)(F)F)ccc1OCC(F)(F)F` (configuration not stated) gave a double positive events of 51.3%. Further, in experiment [1], the vesicle binding response is 183% (inactive). For the same compound, the inhibition – broadly, the change of the read-out against control, counted positive when it falls – in [2] is 1.62% (inactive); in experiment [5], -20.4% (inactive); in [9], 14% (inactive). In addition, the superoxide response (% of plate) in [3] is 102% (inactive). For the same compound, in experiment [4], the aptamer binding inhibition is -3% (inactive). Further, in [6], the response was 0.89% (inactive). Further, the binding (% of control) in experiment [7] was 103% (inactive). Moreover, the efflux inhibition (fraction of control) in experiment [8] was -0.05 (inactive). In addition, the differentiation response in experiment [10] is -8.27% (inactive).

For the compound `Cc1cc(=O)oc(C)c1C(=O)NCCC(C)C`, the double positive events in [1] is 53.1%. For the same compound, the vesicle binding response in experiment [1] is 150% (inactive). For the same compound, the figures for the inhibition in experiment [2], in [5] and in experiment [9] were -1.17% (inactive), -9.02% (inactive) and 15% (inactive), respectively. Moreover, the superoxide response (% of plate) in experiment [3] is 87.3% (inactive). Moreover, in [4], the aptamer binding inhibition was 0% (inactive). The response in [6] was 7.71% (inactive). The binding (% of control) in [7] was 102% (inactive). For the same compound, in experiment [8], the efflux inhibition (fraction of control) is 0.37 (inactive). In addition, in experiment [10], the differentiation response is 32.1% (inactive).

`CC(C)OC(=O)C(C)(C)Oc1ccc(C(=O)c2ccc(Cl)cc2)cc1` came in with a double positive events in [1] of 54.1%. In experiment [1], the vesicle binding response is 223% (inactive). Moreover, the inhibition in [2] was 12.8% (inactive); in experiment [5] it was -5.48% (inactive); in experiment [9], 7% (inactive). In experiment [3], the superoxide response (% of plate) was 106% (inactive). Moreover, the aptamer binding inhibition in [4] is -1% (inactive). Also, the response in experiment [6] was 0.98% (inactive). For the same compound, in experiment [7], the binding (% of control) was 103% (inactive). The efflux inhibition (fraction of control) in [8] is -0.09 (inactive). The differentiation response in experiment [10] is -13.1% (inactive).

`O=C(CNC(=O)OCc1ccccc1)NC1CCCCCC1` had a double positive events in experiment [1] of 55.1%. Moreover, the vesicle binding response in experiment [1] is 201% (inactive). The inhibition was 10% (inactive) in experiment [2], 1.41% (inactive) in [5] and 12% (inactive) in experiment [9]. Further, the superoxide response (% of plate) in [3] was 90.8% (inactive). Besides, in [4], the aptamer binding inhibition was 4% (inactive). For the same compound, the response in [6] was 11.3% (inactive). In addition, the binding (% of control) in experiment [7] is 99.1% (inactive). Moreover, the efflux inhibition (fraction of control) in [8] was -0.05 (inactive). Further, the differentiation response in [10] is 6.26% (inactive).

In experiment [1], `COc1ccc(-c2coc3cc(OC(=O)N4CCOCC4)ccc3c2=O)cc1` came in with a double positive events of 62.6%. In addition, the vesicle binding response in [1] is 185% (inactive). For the same compound, the inhibition in experiment [2] is -9.57% (inactive); in experiment [5], -9.14% (inactive); in [9], 10% (inactive). Moreover, in [3], the superoxide response (% of plate) is 105% (inactive). Besides, in experiment [4], the aptamer binding inhibition was -3% (inactive). Moreover, the response in experiment [6] is 4.61% (inactive). For the same compound, in experiment [7], the binding (% of control) was 109% (inactive). The efflux inhibition (fraction of control) in [8] is -0.16 (inactive). The differentiation response in experiment [10] is 19.2% (inactive).
